# According to PMC11006913:
# Tests used:
# Assay in all cases: PBM; 200 nM protein, PBS
# Details in all cases: dsDNA, one strand shown
# HOXC9 [1] = target: HOXC9 (Homo sapiens, UniProt P31274 178-260, K195R)
# HOXC9 [2] = target: HOXC9 (Homo sapiens, UniProt P31274 178-260)
# HOXC9 [3] = target: HOXC9 (Homo sapiens, UniProt P31274 178-260, R193K)
# PROP1 [4] = target: PROP1 (Homo sapiens, UniProt O75360 56-141)
# PROP1 [5] = target: PROP1 (Homo sapiens, UniProt O75360 56-141, R99H)
# HOXC9 [6] = target: HOXC9 (Homo sapiens, UniProt P31274 178-260, R222W)
# PROP1 [7] = target: PROP1 (Homo sapiens, UniProt O75360 56-141, F88S)
# ALX3 = ALX3 (Homo sapiens, UniProt O95076 139-225)
# VENTX = target: T1, VENTX (Homo sapiens, UniProt O95231 78-163)
# T1 sequence: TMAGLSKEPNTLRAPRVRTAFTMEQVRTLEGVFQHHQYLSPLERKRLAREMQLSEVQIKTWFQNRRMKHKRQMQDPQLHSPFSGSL
# SIX6 = target: T2, SIX6 (Homo sapiens, UniProt O95475 114-200, L143V)
# T2 sequence: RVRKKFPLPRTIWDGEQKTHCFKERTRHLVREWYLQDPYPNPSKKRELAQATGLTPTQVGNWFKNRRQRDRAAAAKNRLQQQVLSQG
# ALX4 = ALX4 (Homo sapiens, UniProt Q9H161 200-286)
# Chain of ALX4 (Q9H161 200-286): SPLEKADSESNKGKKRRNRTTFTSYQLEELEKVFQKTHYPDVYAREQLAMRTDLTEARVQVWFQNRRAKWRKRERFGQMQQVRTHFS
# Chain of HOXC9 (Homo sapiens, UniProt P31274 178-260, R222W) (P31274 178-260 R222W): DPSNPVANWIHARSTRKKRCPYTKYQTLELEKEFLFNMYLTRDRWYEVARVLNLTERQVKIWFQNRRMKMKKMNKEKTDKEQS
# Chain of HOXC9 (Homo sapiens, UniProt P31274 178-260) (P31274 178-260): as the sequence (P31274 178-260 R222W) above, with W45R counted along it
# Chain of HOXC9 (Homo sapiens, UniProt P31274 178-260, R193K) (P31274 178-260 R193K): as the sequence (P31274 178-260 R222W) above, with R16K, W45R counted along it
# Chain of HOXC9 (Homo sapiens, UniProt P31274 178-260, K195R) (P31274 178-260 K195R): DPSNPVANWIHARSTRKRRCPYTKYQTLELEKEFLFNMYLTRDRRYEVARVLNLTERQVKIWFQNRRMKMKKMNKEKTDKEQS
# Chain of PROP1 (Homo sapiens, UniProt O75360 56-141, F88S) (O75360 56-141 F88S): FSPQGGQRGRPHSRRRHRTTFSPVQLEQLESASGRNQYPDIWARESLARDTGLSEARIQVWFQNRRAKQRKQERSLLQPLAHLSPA
# Chain of PROP1 (Homo sapiens, UniProt O75360 56-141, R99H) (O75360 56-141 R99H): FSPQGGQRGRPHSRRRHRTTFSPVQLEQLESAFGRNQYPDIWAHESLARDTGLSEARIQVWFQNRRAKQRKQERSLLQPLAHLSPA
# Chain of ALX3 (O95076 139-225): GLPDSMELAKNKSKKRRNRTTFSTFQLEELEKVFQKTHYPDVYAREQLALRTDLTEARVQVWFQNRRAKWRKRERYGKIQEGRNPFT
# Chain of PROP1 (Homo sapiens, UniProt O75360 56-141) (O75360 56-141): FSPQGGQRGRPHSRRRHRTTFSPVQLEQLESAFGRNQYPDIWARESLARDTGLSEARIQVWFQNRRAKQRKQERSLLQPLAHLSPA
sequence,measurement,setting,value
CGGTGCCA,binding signal,HOXC9 [1],"9.43 upbm affinity estimate (log intensity, higher = more binding, comparable within an allelic series)"
same,binding signal,HOXC9 [2],"9.52 upbm affinity estimate (log intensity, higher = more binding, comparable within an allelic series)"
same,binding signal,HOXC9 [3],"9.49 upbm affinity estimate (log intensity, higher = more binding, comparable within an allelic series)"
same,binding signal,PROP1 [4],"6.41 upbm affinity estimate (log intensity, higher = more binding, comparable within an allelic series)"
same,binding signal,PROP1 [5],"6.46 upbm affinity estimate (log intensity, higher = more binding, comparable within an allelic series)"
same,binding signal,HOXC9 [6],"9.58 upbm affinity estimate (log intensity, higher = more binding, comparable within an allelic series)"
same,binding signal,PROP1 [7],"6.5 upbm affinity estimate (log intensity, higher = more binding, comparable within an allelic series)"
GAGATAAA,binding signal,HOXC9 [1],"11.1 upbm affinity estimate (log intensity, higher = more binding, comparable within an allelic series)"
same,binding signal,HOXC9 [2],"11.1 upbm affinity estimate (log intensity, higher = more binding, comparable within an allelic series)"
same,binding signal,HOXC9 [3],"11.1 upbm affinity estimate (log intensity, higher = more binding, comparable within an allelic series)"
CCGTTATA,binding signal,HOXC9 [1],"11.3 upbm affinity estimate (log intensity, higher = more binding, comparable within an allelic series)"
same,binding signal,HOXC9 [2],"11.3 upbm affinity estimate (log intensity, higher = more binding, comparable within an allelic series)"
same,binding signal,HOXC9 [3],"11.2 upbm affinity estimate (log intensity, higher = more binding, comparable within an allelic series)"
same,binding signal,HOXC9 [6],"10.3 upbm affinity estimate (log intensity, higher = more binding, comparable within an allelic series)"
AGTATAAC,binding signal,HOXC9 [1],"11 upbm affinity estimate (log intensity, higher = more binding, comparable within an allelic series)"
same,binding signal,HOXC9 [2],"11 upbm affinity estimate (log intensity, higher = more binding, comparable within an allelic series)"
same,binding signal,HOXC9 [3],"11 upbm affinity estimate (log intensity, higher = more binding, comparable within an allelic series)"
CGTTAAAG,binding signal,HOXC9 [1],"11.3 upbm affinity estimate (log intensity, higher = more binding, comparable within an allelic series)"
same,binding signal,HOXC9 [2],"11.4 upbm affinity estimate (log intensity, higher = more binding, comparable within an allelic series)"
same,binding signal,HOXC9 [3],"11.3 upbm affinity estimate (log intensity, higher = more binding, comparable within an allelic series)"
AGGACGTG,binding signal,HOXC9 [1],"9.73 upbm affinity estimate (log intensity, higher = more binding, comparable within an allelic series)"
same,binding signal,HOXC9 [2],"9.75 upbm affinity estimate (log intensity, higher = more binding, comparable within an allelic series)"
same,binding signal,HOXC9 [3],"9.75 upbm affinity estimate (log intensity, higher = more binding, comparable within an allelic series)"
same,binding signal,HOXC9 [6],"9.71 upbm affinity estimate (log intensity, higher = more binding, comparable within an allelic series)"
ACTTTACG,binding signal,HOXC9 [1],"11.5 upbm affinity estimate (log intensity, higher = more binding, comparable within an allelic series)"
same,binding signal,HOXC9 [2],"11.7 upbm affinity estimate (log intensity, higher = more binding, comparable within an allelic series)"
same,binding signal,HOXC9 [3],"11.5 upbm affinity estimate (log intensity, higher = more binding, comparable within an allelic series)"
ATCTTTAA,binding signal,HOXC9 [1],"11.4 upbm affinity estimate (log intensity, higher = more binding, comparable within an allelic series)"
same,binding signal,HOXC9 [2],"11.3 upbm affinity estimate (log intensity, higher = more binding, comparable within an allelic series)"
same,binding signal,HOXC9 [3],"11.4 upbm affinity estimate (log intensity, higher = more binding, comparable within an allelic series)"
TTATACAA,binding signal,HOXC9 [1],"11.1 upbm affinity estimate (log intensity, higher = more binding, comparable within an allelic series)"
same,binding signal,HOXC9 [2],"11.1 upbm affinity estimate (log intensity, higher = more binding, comparable within an allelic series)"
same,binding signal,HOXC9 [3],"11.2 upbm affinity estimate (log intensity, higher = more binding, comparable within an allelic series)"
same,binding signal,ALX3,"9.71 upbm affinity estimate (log intensity, higher = more binding, comparable within an allelic series)"
CCTCTGGA,binding signal,HOXC9 [1],"9.66 upbm affinity estimate (log intensity, higher = more binding, comparable within an allelic series)"
same,binding signal,HOXC9 [2],"9.58 upbm affinity estimate (log intensity, higher = more binding, comparable within an allelic series)"
same,binding signal,HOXC9 [3],"9.64 upbm affinity estimate (log intensity, higher = more binding, comparable within an allelic series)"
same,binding signal,HOXC9 [6],"9.74 upbm affinity estimate (log intensity, higher = more binding, comparable within an allelic series)"
CTGTTATA,binding signal,HOXC9 [1],"11.5 upbm affinity estimate (log intensity, higher = more binding, comparable within an allelic series)"
same,binding signal,HOXC9 [2],"11.5 upbm affinity estimate (log intensity, higher = more binding, comparable within an allelic series)"
same,binding signal,HOXC9 [3],"11.5 upbm affinity estimate (log intensity, higher = more binding, comparable within an allelic series)"
TTCATAAA,binding signal,HOXC9 [1],"11.7 upbm affinity estimate (log intensity, higher = more binding, comparable within an allelic series)"
same,binding signal,HOXC9 [2],"11.7 upbm affinity estimate (log intensity, higher = more binding, comparable within an allelic series)"
same,binding signal,HOXC9 [3],"11.7 upbm affinity estimate (log intensity, higher = more binding, comparable within an allelic series)"
CGCGTTTA,binding signal,VENTX,"10.2 upbm affinity estimate (log intensity, higher = more binding, comparable within an allelic series)"
CATCATCA,binding signal,VENTX,"10.4 upbm affinity estimate (log intensity, higher = more binding, comparable within an allelic series)"
GGATATAA,binding signal,SIX6,"10.5 upbm affinity estimate (log intensity, higher = more binding, comparable within an allelic series)"
CATTTACG,binding signal,VENTX,"10.4 upbm affinity estimate (log intensity, higher = more binding, comparable within an allelic series)"
GGGCACGA,binding signal,HOXC9 [1],"9.75 upbm affinity estimate (log intensity, higher = more binding, comparable within an allelic series)"
same,binding signal,HOXC9 [2],"9.85 upbm affinity estimate (log intensity, higher = more binding, comparable within an allelic series)"
same,binding signal,HOXC9 [3],"9.76 upbm affinity estimate (log intensity, higher = more binding, comparable within an allelic series)"
same,binding signal,HOXC9 [6],"9.89 upbm affinity estimate (log intensity, higher = more binding, comparable within an allelic series)"
ATTTAGTC,binding signal,VENTX,"10.2 upbm affinity estimate (log intensity, higher = more binding, comparable within an allelic series)"
CGACTTAA,binding signal,VENTX,"10.1 upbm affinity estimate (log intensity, higher = more binding, comparable within an allelic series)"
same,binding signal,ALX4,"10.3 upbm affinity estimate (log intensity, higher = more binding, comparable within an allelic series)"
CCTAGACG,binding signal,HOXC9 [1],"9.79 upbm affinity estimate (log intensity, higher = more binding, comparable within an allelic series)"
same,binding signal,HOXC9 [2],"9.86 upbm affinity estimate (log intensity, higher = more binding, comparable within an allelic series)"
same,binding signal,HOXC9 [3],"9.81 upbm affinity estimate (log intensity, higher = more binding, comparable within an allelic series)"
same,binding signal,HOXC9 [6],"9.82 upbm affinity estimate (log intensity, higher = more binding, comparable within an allelic series)"
CGGTCCAG,binding signal,HOXC9 [1],"9.64 upbm affinity estimate (log intensity, higher = more binding, comparable within an allelic series)"
same,binding signal,HOXC9 [2],"9.66 upbm affinity estimate (log intensity, higher = more binding, comparable within an allelic series)"
same,binding signal,HOXC9 [3],"9.64 upbm affinity estimate (log intensity, higher = more binding, comparable within an allelic series)"
same,binding signal,HOXC9 [6],"9.63 upbm affinity estimate (log intensity, higher = more binding, comparable within an allelic series)"
ACCGATCT,binding signal,VENTX,"9.79 upbm affinity estimate (log intensity, higher = more binding, comparable within an allelic series)"
CGATAACC,binding signal,VENTX,"9.81 upbm affinity estimate (log intensity, higher = more binding, comparable within an allelic series)"
ACCGCTTA,binding signal,VENTX,"10.8 upbm affinity estimate (log intensity, higher = more binding, comparable within an allelic series)"
CCTGCACC,binding signal,HOXC9 [1],"9.28 upbm affinity estimate (log intensity, higher = more binding, comparable within an allelic series)"
same,binding signal,HOXC9 [2],"9.29 upbm affinity estimate (log intensity, higher = more binding, comparable within an allelic series)"
same,binding signal,HOXC9 [3],"9.3 upbm affinity estimate (log intensity, higher = more binding, comparable within an allelic series)"
same,binding signal,HOXC9 [6],"9.7 upbm affinity estimate (log intensity, higher = more binding, comparable within an allelic series)"
GGGGGGCA,binding signal,HOXC9 [1],"9.42 upbm affinity estimate (log intensity, higher = more binding, comparable within an allelic series)"
same,binding signal,HOXC9 [2],"9.53 upbm affinity estimate (log intensity, higher = more binding, comparable within an allelic series)"
same,binding signal,HOXC9 [3],"9.49 upbm affinity estimate (log intensity, higher = more binding, comparable within an allelic series)"
same,binding signal,HOXC9 [6],"9.28 upbm affinity estimate (log intensity, higher = more binding, comparable within an allelic series)"
ATAATAAC,binding signal,HOXC9 [1],"12 upbm affinity estimate (log intensity, higher = more binding, comparable within an allelic series)"
same,binding signal,HOXC9 [2],"12 upbm affinity estimate (log intensity, higher = more binding, comparable within an allelic series)"
same,binding signal,HOXC9 [3],"12 upbm affinity estimate (log intensity, higher = more binding, comparable within an allelic series)"
same,binding signal,HOXC9 [6],"10.7 upbm affinity estimate (log intensity, higher = more binding, comparable within an allelic series)"
GATTGAGC,binding signal,VENTX,"9.7 upbm affinity estimate (log intensity, higher = more binding, comparable within an allelic series)"
AAAATGCT,binding signal,VENTX,"9.84 upbm affinity estimate (log intensity, higher = more binding, comparable within an allelic series)"
